Assay results: PubChem BioAssay (NCATS)
“And” between values parts separate entries of the source, which are not always exact repeats. Identical values can stand only once. Records with an inconclusive call do not appear. The source made the active and inactive calls. Unless noted, the call rests on the fitted dose curve; in most records, active means well fitted curve in the direction sought with a large enough effect; inconclusive means small, poorly fitted or top-dose-only effect, or another doubt; inactive means no such curve, though single readings can be large; an effect the other way counts as inactive or inconclusive.

Tests used:
[1] = P-glycoprotein substrates identified in KB-8-5-11 adenocarcinoma cell line, qHTS therapeutic library screen (AID 1346987); further: nearly all actives have a fitted effect of over 65% in size
How it was run: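 Compounds are pinned in dose-response onto KB-8-5-11 cells (500 cells/well, colchicine-free medium) and left 72 h at 37 degree C. CellTiter-Glo luminescence then yields AC50 values.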

[2] = NS1 protein of Zika virus - qHTS assay to identify small molecule inhibitors in human HEK 293 cells (AID 1347053); further: nearly all actives have a fitted effect of over 55% in size
How it was run: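 Readout was TR-FRET using paired anti-NS1 antibodies after 24 h infection of HEK 293 cells with ZIKV MR766 (MOI = 0.5). Compound preceded virus by 1 h; reduced signal reflects lower NS1 expression.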

[3] = qHTS for Inhibitors of the Functional Ribonucleoprotein Complex (vRNP) of Lassa (LASV) Arenavirus: LASV Primary Screen - GLuc reporter signal (AID 1347082; calls by dose curve; tested in HEK293 reporter line; further: nearly all actives have a fitted effect of over 60% in size)
[4] = qHTS for Inhibitors of the Functional Ribonucleoprotein Complex (vRNP) of Lassa (LASV) Arenavirus: Viability assay - alamar blue signal for LASV Primary Screen (AID 1347083; calls by dose curve; tested in HEK293 reporter line; further: nearly all actives have a fitted effect of over 80% in size)
[5] = qHTS for Inhibitors of the Functional Ribonucleoprotein Complex (vRNP) of Lymphocytic Choriomeningitis Arenaviruses (LCMV): Viability assay - alamar blue signal for LCMV Primary Screen (AID 1347085; calls by dose curve; tested in HEK293 reporter line; further: nearly all actives have a fitted effect of over 80% in size)
[6] = molecular target: Nucleoprotein (Lymphocytic choriomeningitis virus (strain Armstrong)) (UniProt P09992); experiment: qHTS for Inhibitors of the Functional Ribonucleoprotein Complex (vRNP) of Lymphocytic Choriomeningitis Arenaviruses (LCMV): LCMV Primary Screen - GLuc reporter signal (AID 1347086; calls by dose curve; further: nearly all actives have a fitted effect of over 70% in size)
Chain of Nucleoprotein (Lymphocytic choriomeningitis virus (strain Armstrong)) (P09992 whole entry, looked up): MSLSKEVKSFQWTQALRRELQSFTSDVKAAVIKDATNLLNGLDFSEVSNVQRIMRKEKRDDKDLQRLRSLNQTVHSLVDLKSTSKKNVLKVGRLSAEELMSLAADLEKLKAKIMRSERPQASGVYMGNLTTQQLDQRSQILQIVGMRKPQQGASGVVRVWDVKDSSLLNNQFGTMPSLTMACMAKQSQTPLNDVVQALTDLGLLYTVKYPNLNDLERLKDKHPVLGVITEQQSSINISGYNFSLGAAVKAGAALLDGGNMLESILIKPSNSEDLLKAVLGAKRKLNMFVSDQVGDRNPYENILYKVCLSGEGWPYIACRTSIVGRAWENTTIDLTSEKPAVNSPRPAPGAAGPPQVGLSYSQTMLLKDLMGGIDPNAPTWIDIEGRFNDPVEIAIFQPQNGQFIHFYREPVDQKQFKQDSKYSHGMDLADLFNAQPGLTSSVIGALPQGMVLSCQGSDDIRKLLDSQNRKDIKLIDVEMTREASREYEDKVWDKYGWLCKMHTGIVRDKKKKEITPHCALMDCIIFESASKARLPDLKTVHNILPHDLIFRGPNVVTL

[7] = qHTS of pediatric cancer cell lines to identify multiple opportunities for drug repurposing: Primary screen for TC32 cells (AID 1347089); further: nearly all actives have a fitted effect of over 60% in size
How it was run: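 qHTS, TC32, 48 h drug treatment, CellTiter-Glo luminescence as a proxy for metabolically active cells; primary top concentration 46 µM (MIPE 11-pt, NPC 8-pt); confirmatory 11-pt.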

[8] = qHTS of pediatric cancer cell lines to identify multiple opportunities for drug repurposing: Primary screen for DAOY cells (AID 1347090); further: nearly all actives have a fitted effect of over 55% in size
How it was run: (§1)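 Eight- or eleven-point concentration series, 48 h treatment at 37 degrees C in growth media; readout CellTiter-Glo luminescence. Potency and efficacy were taken from the concentration-response curves.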

[9] = qHTS of pediatric cancer cell lines to identify multiple opportunities for drug repurposing: Primary screen for SJ-GBM2 cells (AID 1347091)
How it was run: as §1

[10] = qHTS of pediatric cancer cell lines to identify multiple opportunities for drug repurposing: Primary screen for SK-N-MC cells (AID 1347093)
How it was run: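 Metabolically active cells were quantified by ATP-dependent luminescence (CellTiter-Glo, 15 min at room temperature) following 48 h treatment. Cells had been plated at 500-1,000 per well and settled for 5 h beforehand.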

[11] = qHTS of pediatric cancer cell lines to identify multiple opportunities for drug repurposing: Primary screen for BT-37 cells (AID 1347094)
How it was run: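 Cells seeded at 500-1,000 cells/well in growth media, rested 5 hours at 37 degrees C, 5% CO2, then dosed; MIPE compounds at 11-point (from 0.78 nM) and NPC at 8-point (from 0.59 nM) final concentrations. Viability by CellTiter-Glo luminescence after 48 hours.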

[12] = qHTS of pediatric cancer cell lines to identify multiple opportunities for drug repurposing: Primary screen for A673 cells (AID 1347092); further: nearly all actives have a fitted effect of over 45% in size
How it was run: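 Luminescence from CellTiter-Glo, taken after 15 min at room temperature, served as the proxy for metabolically active cells following 48 h treatment. Both potency and efficacy were taken from curves fitted to the titration data.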

Measured: Potency
Potency means the concentration at half of the fitted maximal effect.

C[C@]12CC[C@@H]3[C@@H](CCC4=CC(=O)CC[C@@H]43)[C@@H]1CC[C@@H]2OC(=O)CCc1ccccc1
active: [1] 5.8 µM
inactive: [2] | [3] | [4] | [5] | [6] | [7] | [8] | [9] | [10] | [11]

O=S(=O)(O)C(F)(F)C(F)(F)C(F)(F)C(F)(F)F
inactive: [1] | [2] | [3] | [4] | [5] | [6] | [7] | [8] | [9] | [12] | [10] | [11]

C[C@H]([C@H](O)CCC(C)(C)O)[C@H]1CC[C@@]2(O)C3=CC(=O)[C@@H]4C[C@@H](O)[C@@H](O)C[C@]4(C)[C@@H]3CC[C@]12C
inactive: [1] | [2] | [3] | [4] | [5] | [6] | [7] | [8] | [9] | [12] | [10] | [11]

CCCC[N+]1(C)[C@H]2CC(OC(=O)[C@H](CO)c3ccccc3)C[C@H]1[C@H]1O[C@H]12 (some centres undefined)
inactive: [1] | [2] | [3] | [4] | [5] | [6] | [7] | [8] | [9] | [12] | [10]

Cc1[nH]nc2ccc(-c3cncc(OC[C@@H](N)Cc4c[nH]c5ccccc45)c3)cc12
active: [1] 526 nM and 5.17 µM | [2] 5900 nM | [3] 485 nM | [4] 172 nM | [5] 432 nM | [6] 243 nM | [7] 1860 nM | [8] 1870 nM | [9] 1050 nM | [12] 118 nM | [10] 264 nM | [11] 1530 nM

Oc1ccc2c3c1O[C@H]1[C@@H](O)C=C[C@H]4[C@@H](C2)NCC[C@@]341
inactive: [1] | [2] | [3] | [4] | [5] | [6] | [7] | [8] | [12] | [10] | [11]

Cc1nc(-c2ccc(-c3ccc(C(=O)N4CCc5cc6c(cc54)C4(CCN(C)CC4)CO6)cc3)c(C)c2)no1
inactive: [1] | [2] | [3] | [4] | [5] | [6] | [7] | [8] | [9] | [12] | [10] | [11]

O=[N+]([O-])c1c(Cl)c(Cl)cc(Cl)c1Cl
inactive: [1] | [2] | [3] | [4] | [5] | [6] | [7] | [8] | [9] | [12] | [11]

CCN(CC)C(=O)c1ccc(C2=CC3(CCNCC3)Oc3cccc(O)c32)cc1
inactive: [1] | [2] | [3] | [4] | [5] | [6] | [7] | [8] | [9] | [12] | [10] | [11]

CCOP(=O)(OCC)C(C)NC(=O)N(CCCl)N=O (centres undefined)
inactive: [1] | [2] | [3] | [4] | [5] | [6] | [7] | [8] | [12] | [10] | [11]

COc1cccc2c1[C@]13CCN(CC4CC4)[C@H](C2)[C@]1(OC)CCC(=O)C3
inactive: [1] | [2] | [3] | [4] | [5] | [6] | [7] | [8] | [9] | [12] | [10] | [11]

Nc1ccc(Cl)cc1
inactive: [1] | [2] | [3] | [4] | [5] | [6] | [7] | [8] | [9] | [12] | [10] | [11]

O=c1[nH]c2ccc(Cl)cc2c(N[C@@H]2CN3CCC2CC3)c1-c1nc2ccccc2[nH]1
active: [1] 1.66 µM | [2] 52.6 nM | [3] 1220 nM | [4] 122 nM | [5] 217 nM | [6] 863 nM | [7] 930 nM | [8] 743 nM | [9] 46.9 nM | [12] 296 nM | [10] 33.2 nM | [11] 5440 nM

C=CC(=O)NCNC(=O)C=C
inactive: [1] | [2] | [3] | [4] | [5] | [6] | [7] | [8] | [9] | [12] | [10] | [11]

CN[C@@H]1Cc2cccc3[nH]c(=O)n(c23)C1
inactive: [1] | [2] | [3] | [4] | [5] | [6] | [7] | [8] | [9] | [10] | [11]

CC(O)CN1CCN(CC(=O)[O-])CCN(CC(=O)[O-])CCN(CC(=O)[O-])CC1.[Gd+3] (centres undefined)
inactive: [1] | [2] | [3] | [4] | [5] | [6] | [7] | [8] | [9] | [12] | [10] | [11]

CN(C)NC(=O)CCC(=O)O
inactive: [1] | [2] | [3] | [4] | [5] | [6] | [7] | [8] | [12] | [10] | [11]

C[C@@H]1O[C@@H](O[C@@H]2C=C3CC[C@@H]4[C@@H](CC[C@]5(C)[C@H](c6ccc(=O)oc6)CC[C@@]45O)[C@@]3(C)CC2)[C@H](O)[C@H](O)[C@H]1O
active: [1] 0.0209 µM | [2] 11.8 nM | [3] 68.5 nM | [4] 68.5 nM | [5] 54.4 nM | [6] 76.9 nM | [7] 41.5 nM | [8] 14.8 nM | [9] 8.3 nM | [12] 14.8 nM | [10] 8.3 nM | [11] 9.7 nM
